Screening results deposited in PubChem by National Center for Advancing Translational Sciences (NCATS).
Rows were chosen to be rich in hits. Some 13% of all compounds tested hit in one or more screens of this group.
4MU fluor = 4-MU region autofluorescence; compound autofluorescence, 340/450 nm, 4-MU equivalents; hits give high values; max dye-equivalent concentration, M; actives 11% (n = 59,000); AID 589; in the data active means max dye-equivalent concentration above about 10 nM; inconclusive means mostly about 1.1 nM to 9.6 nM
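Intrinsic fluorescence at 340/450 nm (ex/em) was read after 15 min at room temperature in pH 8.0, 100 mM Tris. Each compound concentration expressed as 4-MU-equivalent concentration from a six-point 4-MU standard series on each plate.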
A350 autofl = A350 region autofluorescence | actives 11% (n = 59,000) | Compound autofluorescence, 340/450 nm, Alexa 350 dye-equivalents; hits give high values | max dye-equivalent concentration, M; in the data active means max dye-equivalent concentration above about 10 nM; inconclusive means mostly about 1.1 nM to 9.6 nM
HSD17B inh = HSD17B dehydrogenase inhibition; Q99714; recombinant HSD17B10, NADH fluorescence kinetic; Potency, µM (top dose mostly 57.1 µM), usual class: inhibitors; actives 7.6% (n = 75,000);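 further: the protocol describes HADH2 (HSD17B10) and not the HSD17B4 of the title; nearly all actives have a fitted effect of over 70% in size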
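20 nM HADH2, pH 9.0 Tris/Tween; cpd preinc 15 min RT; start w/ 1 mM NAD+ + 90 uM b-hydroxybutyryl-CoA; kinetic fluor ex360/em450 q30s x 4 min; delta last-first.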
AID923 = qHTS Assay for Allosteric/Competitive Inhibitors of Caspase-1: Spectroscopic Profiling in AFC Spectral Region | compound fluorescence, AFC spectral region (405/520 nm) | Potency, µM (doses to about 57.5 µM), hits mostly activators | actives 1.1% (n = 75,000)
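Baseline compound fluorescence (AFC region, 405 nm ex/520 nm em) taken from the intercept of kinetic reads with 50 nM caspase-1 and 5 uM Ac-WEHD-AFC; normalized to an on-plate AFC standard curve; compounds titrated up to 57 uM.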
GBA activity = modulators of human glucocerebrosidase; P04062; purified enzyme, resorufin glucoside fluorescence (screen aimed at inhibitors), 20 min; Potency, µM; actives 1.1% (n = 48,000); AID 360; in the data active means potency below about 15 µM; inconclusive means mostly about 16 µM to 33 µM;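 further: the screen sought inhibitors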
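Compounds titrated against 0.2 nM normal enzyme, 30 uM resorufin beta-D-glucopyranoside substrate, citrate/phosphate buffer with taurocholate and tween-20, pH 5.9. Reaction ran 20 min at room temperature; fluorescence (Ex 548/Em 600) gave AC50.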
HADH2 inhib = HADH2 (human) dehydrogenase inhibition. Q99714. actives 3.4% (n = 73,000). recombinant HADH2, NADH fluorescence, beta-hydroxybutyryl-CoA. Potency, µM (top dose mostly 57.1 µM), most hits filed as inhibitors; further: nearly all actives have a fitted effect of over 60% in size
Target sequence (Q99714 whole entry, looked up, one chain of several): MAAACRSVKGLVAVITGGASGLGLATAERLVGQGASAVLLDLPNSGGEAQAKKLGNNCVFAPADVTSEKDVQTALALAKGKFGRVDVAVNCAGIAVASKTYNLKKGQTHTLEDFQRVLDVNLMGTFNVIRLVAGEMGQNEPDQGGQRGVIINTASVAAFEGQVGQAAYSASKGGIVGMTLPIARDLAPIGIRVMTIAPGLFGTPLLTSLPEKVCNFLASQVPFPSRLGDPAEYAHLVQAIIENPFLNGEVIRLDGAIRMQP
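Buffer 100 mM Tris-HCl pH 9.0/0.01% Tween-20; HADH2 20 nM; NAD+ 1 mM; beta-hydroxybutyryl-CoA 90 uM (all final). 15 min cpd preincubation, RT.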
Hits are given with their value; n = inactive; u = inconclusive; x = no result given; [ ] = another dose, or the depositor's remark. Unless noted, the call rests on the fitted dose curve; in most records, active means well fitted curve in the direction sought with a large enough effect; inconclusive means small, poorly fitted or top-dose-only effect, or another doubt; inactive means no such curve, though single readings can be large; an effect the other way counts as inactive or inconclusive.

SMILES	4MU fluor	A350 autofl	HSD17B inh	AID923	GBA activity	HADH2 inhib
c1ccc(CSc2nnc(-c3cccs3)o2)cc1	n	n	n	n	n	n
O=C(CC1(O)C(=O)Nc2cc(Cl)cc(Cl)c21)c1ccccc1O (centres undefined)	7.1e-08M	7.1e-08M	n	n	n	n
N#Cc1nc(-c2ccco2)oc1NCCc1ccccc1	u	u	32µM	n	n	u
CCn1c(SCC(=O)NC(C)(C)C)nc(O)cc1=O	1.6e-08M	1.9e-08M	n	n	n	n
O=C(NCCCN1CCOCC1)c1cc(-c2cccs2)on1	n	n	n	n	n	n
C=CC(=O)OCC(CO)(COC(=O)C=C)COC(=O)C=C	x	x	n	n	x	n
Cc1cnc(N)c2c(=O)oc3ccccc3c12	x	x	7.9µM	n	x	n
Cc1ccc2c(c1)N(CC(=O)NCCc1c[nH]c3ccccc13)C(=O)CO2	n	n	n	n	n	n
O=C(CC1(O)C(=O)Nc2ccccc21)c1ccccc1 (centres undefined)	x	x	n	n	x	n
COc1ccc(CCNc2oc(COc3ccc(F)cc3)nc2C#N)cc1	n	u	n	n	n	n
COC(=O)[C@@H]1C[C@@H]2CC[C@@H](O)C[C@@H]2N1CC1CCCCC1	x	x	n	n	x	x
N#Cc1nc(-c2ccccc2)oc1NCCN1CCCCC1	u	u	25µM	n	n	u
N#Cc1nc(-c2ccc(OCc3ccc(Cl)cc3)cc2)oc1NCc1cccnc1	n	n	n	n	n	n
CNc1oc(-c2ccco2)nc1C#N	u	u	32µM	n	n	u
N#Cc1nc(-c2cccs2)oc1N1CCN(Cc2ccccc2)CC1	1.7e-07M	1.4e-07M	32µM	n	n	32µM
Nc1ccc(CCNc2ncnc3c2ncn3[C@@H]2O[C@@H](CO)[C@H](O)[C@@H]2O)cc1	n	n	n	n	x	n
N#Cc1nc(-c2cccs2)oc1NCCN1CCOCC1	2.6e-07M	2.8e-07M	x	x	x	x
CN1CCN(C(=O)c2ccc3c(=O)n(Cc4ccc(Cl)cc4)c(=S)[nH]c3c2)CC1	1.1e-07M	1.4e-07M	u	n	n	n
O=C(c1ccc2c(=O)n(Cc3ccc4c(c3)OCO4)c(=S)[nH]c2c1)N1CCCCC1	u	1e-08M	n	n	n	n
O=C(Cc1cccs1)NCc1ccc2c(c1)OCO2	n	n	n	n	n	n
O=C(O)c1ccc(Cl)c2c1C1C=CCC1C(c1ccccn1)N2 (centres undefined)	x	x	16µM	n	x	4µM
COc1ccc(C[C@@H]2c3cc(OC)c(OC)cc3CC[N@+]2(C)CCC(=O)OCCCCCOC(=O)CC[N@@+]2(C)CCc3cc(OC)c(OC)cc3[C@H]2Cc2ccc(OC)c(OC)c2)cc1OC	n	n	n	n	x	n
N#Cc1nc(-c2ccc(OCc3ccccc3)cc2)oc1NCc1cccnc1	n	n	u	n	n	n
Clc1ccc2c(c1)C1OCCC1C(c1ccco1)N2 (centres undefined)	6.7e-07M	4.6e-07M	10µM	n	n	u
O=c1oc2ccccc2c2nccnc12	x	x	n	n	x	n
SMILES	4MU fluor	A350 autofl	HSD17B inh	AID923	GBA activity	HADH2 inhib
CNc1oc(-c2ccc(Cl)cc2)nc1C#N	1e-07M	1.1e-07M	x	x	x	x
N#Cc1nc(-c2cccs2)oc1NCc1ccc2c(c1)OCO2	1.1e-07M	1.2e-07M	x	x	x	x
CCCn1c(=O)c2[nH]c(-c3ccc(OCC(=O)Nc4ccc(C#N)cc4)cc3)nc2n(CCC)c1=O	n	n	n	n	x	n
C=CCOC(=O)C(C(C)=O)C(NC(=O)OC)c1ccco1 (centres undefined)	x	x	n[11.4 µM]	n[11.5 µM]	x	n[11.4 µM]
N#Cc1nc(-c2cccs2)oc1NCCc1ccccc1	4.1e-07M	4.8e-07M	x	x	x	x
CCCCCC(=O)N1CC2(CC)CN(C(=O)CCCCC)CC(CC)(C1)C2=O	n	n	x	x	x	x
COc1cc(OC)c2c(OC)c(-c3ccc4c(c3)OCO4)c(=O)oc2c1	x	x	u	n	x	x
CCOC(=O)N1CCN(C(=O)c2ccc(Cn3c(=S)[nH]c4cc5c(cc4c3=O)OCO5)cc2)CC1	n	u	n	n	u	n
CC1OC(OC2C(CO)OC(OC3C(CO)OC(O)C(O)C3O)C(O)C2O)C(O)C(O)C1NC1C=C(CO)C(O)C(O)C1O (centres undefined)	x	x	n	n	x	x
COc1ccc(CCNc2oc(-c3ccco3)nc2C#N)cc1	u	u	32µM	n	n	u
